Compounds with a hit are over-represented: about 7% of the library has one in this group of screens.
ADAM17 inh – ADAM17 inhibition, QFRET primary screen; recombinant ADAM17, EDANS/DABCYL FRET peptide cleavage; inhibition, % at 6.95 µM; 370,000 compounds, 0.83% hits; P78536;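 active = inhibition above the mean of compounds lying between control limits plus 3 SD, set per campaign, cut at about 8.5% in these data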
Target sequence (P78536 215-824 limits assumed): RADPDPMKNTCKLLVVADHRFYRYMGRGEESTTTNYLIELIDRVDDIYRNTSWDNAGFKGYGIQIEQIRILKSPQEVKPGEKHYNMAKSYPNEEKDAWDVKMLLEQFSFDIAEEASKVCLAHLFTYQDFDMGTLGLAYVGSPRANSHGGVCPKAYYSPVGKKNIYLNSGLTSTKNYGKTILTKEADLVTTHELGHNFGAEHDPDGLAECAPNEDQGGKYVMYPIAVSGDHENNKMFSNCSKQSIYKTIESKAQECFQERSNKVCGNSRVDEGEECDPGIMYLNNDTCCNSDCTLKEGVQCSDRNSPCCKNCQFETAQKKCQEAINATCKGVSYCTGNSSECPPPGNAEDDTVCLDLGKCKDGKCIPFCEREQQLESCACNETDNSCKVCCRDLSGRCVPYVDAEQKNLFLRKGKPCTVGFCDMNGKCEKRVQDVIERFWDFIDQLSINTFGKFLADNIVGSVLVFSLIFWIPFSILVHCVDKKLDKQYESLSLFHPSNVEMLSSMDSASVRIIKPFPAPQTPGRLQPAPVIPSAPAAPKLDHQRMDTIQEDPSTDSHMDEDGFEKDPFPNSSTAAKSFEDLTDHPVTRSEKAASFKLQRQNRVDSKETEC
NR3A LBD binder – modulates the human NR3A ligand-binding domain; NR3A LBD differential scanning fluorimetry, Tm shift; 0% = protein alone, 100% = glycine-bound protein; 340,000 compounds, 2.5% hits; AID 1259313; Tm shift relative to glycine control, % at 25 µM;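 active = melting temperature shift of at least 10% of the positive control shift, at one fixed dose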
KLK7 zymogen act – activates the human kallikrein-7 zymogen | P49862 | purified proKLK7, EDANS-DABCYL substrate fluorescence; 100% is mature enzyme control, 0% vehicle | activation, % at 7 µM | 370,000 compounds, 0.9% hits | AID 652039;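 active = activation above the mean of all tested compounds plus 3 SD, computed per campaign excluding outliers beyond control limits, cut at about 13% in these data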
rCAG binder – molecules binding r(CAG) RNA repeats; 370,000 compounds, 1.3% hits; inhibition, % at 3 µM; r(CAG) RNA repeat, TO-PRO-1 dye displacement fluorescence; AID 651821;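 active = inhibition above the plate cutoff, the mean of all test compounds on that plate plus 3 SD, cut at about 35% in these data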;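 also: higher means more dye released from RNA so lower well fluorescence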
AHR activator – activates the human aryl hydrocarbon receptor | AID 2796 | AHR-responsive luciferase reporter cells, luminescence | activation, % at 5 µM | 320,000 compounds, 2.5% hits; in the data active = activation above about 47%
ADAM10 inh – ADAM10 inhibition, QFRET primary screen | recombinant ADAM10, EDANS/DABCYL FRET peptide cleavage, 3 h | inhibition, % at 7 µM | O14672 | 370,000 compounds, 0.62% hits;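 active = inhibition above a per-campaign cutoff equal to the mean of compounds falling between control-based bounds plus 3 SD, cut at about 20% in these data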
KLK7 act conf – proKLK7 activation, confirmation. shares compounds with KLK7 zymogen act. purified proKLK7, EDANS-DABCYL substrate fluorescence; scaled: vehicle 0, mature enzyme 100. activation, % at 7 µM. 3,200 compounds, 68% hits. AID 686949;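 active = activation, as change over the incubation, above the mean of all tested compounds plus 3 SD, cut at about 13% in these data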
EDANS-DABCYL int – fluorescence interference counter-screen for KLK7 activators. shares compounds with KLK7 zymogen act. EDANS-DABCYL substrate fluorescence interference, no enzyme, 4 h; solvent 0%, active enzyme control 100%. activation, % at 7 µM. 3,200 compounds, 80% hits;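 active = activation above the all-compound mean plus 3 SD, ignoring values outside control-based bounds, cut at about 4.8% in these data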;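 also: value is the 4 h activation minus the activation read at time zero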
K7 EDANS ctr – optically interferes with EDANS-DABCYL fluorescence, kallikrein-7 activator counter-screen | AID 720493 | EC50, µM | EDANS-DABCYL peptide fluorescence interference, no enzyme | 250 compounds, 20% hits | shares compounds with KLK7 zymogen act;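 active = compounds that raise the fluorescence signal in this interference counterscreen, with EC50 at or below 10 µM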;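 also: intact quenched peptide substrate alone read at 355 nm excitation and 520 nm emission; signal is fluorescence gain from T0 to T4 after four hours at room temperature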
ADAM10 confirm – confirmation of inhibitors of human ADAM10. shares compounds with ADAM10 inh. ADAM10 QFRET peptide cleavage, EDANS fluorescence. inhibition, % at 6.95 µM. 2,100 compounds, 1% hits;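 active = inhibition above about 20% chosen separately for each screening run, limit read from the data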
ADAM17 ctr – ADAM17 inhibition, counter-screen for ADAM10 exosite hits; shares compounds with ADAM10 inh; ADAM17 QFRET peptide cleavage, EDANS fluorescence; inhibition, % at 6.95 µM; 2,100 compounds, 0.5% hits;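 active = mean triplicate inhibition above the solvent-only control wells' mean plus 3 SD, cut at about 12% in these data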
Large screens that a line does not name were inactive (follow-up assays come after a bar, where shown).

COC(=O)c1ccc(NC(=O)CSc2nc3ccc(N4C(=O)C5C6C=CC(C6)C5C4=O)cc3s2)cc1 (stereo not given)	NR3A LBD binder 12, ADAM10 inh 25 | ADAM10 confirm inactive | ADAM17 ctr inactive
COc1cc2c(cc1OC)C(c1c(O)n(CCc3ccccc3)c(=S)[nH]c1=O)NCC2 (stereo not given)	KLK7 zymogen act 95 | KLK7 act conf 85 | EDANS-DABCYL int 84
CC(C)C[C@H]1COc2cc(N3CCN(C)CC3)ccc2S(=O)(=O)N1	none (no result: NR3A LBD binder, AHR activator)
CCCCNC(=O)c1c(N)n(CCCOC)c2nc3ccccc3nc12	none
Cc1nc2ccccn2c1P(=S)(c1ccccc1)c1ccccc1	none (no result: NR3A LBD binder, AHR activator)
CC1(C)CC(=O)c2cc(OCC(=O)N3CCN(Cc4ccccc4)CC3)ccc2O1	none
CCOC(=O)[C@]12Cc3c(cc(OC)c(OC)c3OC)[C@H]1N(C1CCCCC1)C(=O)c1ccccc12	none (no result: NR3A LBD binder, AHR activator)
COC(=O)C1=C(c2ccccc2OCc2ccccc2)C[C@@H]2CC[C@H]1N2C(=O)NCc1ccc(F)cc1	none
CC[C@@H](CO)NC(=O)[C@@H]1C=C2c3cccc4[nH]cc(c34)C[C@H]2N(C)C1	KLK7 zymogen act 19 (no result: AHR activator) | KLK7 act conf inactive | EDANS-DABCYL int inactive
CCN1CCN(C(=O)COc2ccc3c(c2)C(=O)CC2(CCN(C(C)=O)CC2)O3)CC1	KLK7 zymogen act 36 | KLK7 act conf 82 | EDANS-DABCYL int 63 | K7 EDANS ctr inactive
CCOC(=O)[C@]12Cc3cc(Cl)ccc3[C@H]1N(C1CCCCC1)C(=O)c1cc(OC)ccc12	none (no result: NR3A LBD binder, AHR activator)
COc1cc2c(c3oc4cccc(O)c4c(=O)c13)[C@@H]1C=CO[C@@H]1O2	none (no result: NR3A LBD binder, AHR activator)
Nc1c(C(=O)NCc2ccco2)c2nc3ccccc3nc2n1CCN1CCCCC1	KLK7 zymogen act 63 (no result: NR3A LBD binder) | KLK7 act conf inactive | EDANS-DABCYL int inactive
CC1(O)CCC2C3CCC4=CC(=O)CCC4=C3C=CC21C (stereo not given)	KLK7 zymogen act 14 (no result: AHR activator) | KLK7 act conf 13 | EDANS-DABCYL int 23
O=C(COC(=O)c1cccc(O)c1)Nc1ccc(Cl)cc1C(=O)c1ccccc1	ADAM10 inh 23 | ADAM10 confirm inactive | ADAM17 ctr inactive
CCOC(=O)c1c(N)n(CCCOC(=O)c2ccco2)c2nc3ccccc3nc12	KLK7 zymogen act 39 | KLK7 act conf 63 | EDANS-DABCYL int 64
CCOc1ccc(-c2cc(C)[n+](CCN3CCOCC3)c(-c3ccc(OCC)cc3)c2)cc1	KLK7 zymogen act 25 | KLK7 act conf 29 | EDANS-DABCYL int 28
O=C(NC1CCCCC1)N1Cc2cc(Br)ccc2-n2nncc2C1	none (no result: NR3A LBD binder, AHR activator)
O=c1[nH]c2ccccc2n1C1CCN(C(c2cc3ccccc3o2)c2nnnn2-c2ccc3c(c2)OCCO3)CC1 (stereo not given)	none (no result: NR3A LBD binder, AHR activator)
COC(=O)C1=C(c2cccc(OCc3ccccc3)c2)C[C@@H]2CC[C@H]1N2C(=O)NCc1ccc([N+](=O)[O-])cc1	ADAM10 inh 26 | ADAM10 confirm inactive | ADAM17 ctr inactive
CCC(C)(O)C(=O)OC1C(=O)OC2CC3C(C)=CC(O)C(O)C3(C)C3C4(O)OCC23C1C(C)C4O (stereo not given)	none (no result: NR3A LBD binder, AHR activator)
Cc1ccc2c(c1)=NC(=O)/C(=C/c1c(O)[nH]c(=O)[nH]c1=O)C=2	KLK7 zymogen act 18 | KLK7 act conf 46 | EDANS-DABCYL int 45
COC(=O)C1=C(c2ccccc2OCc2ccccc2)C[C@@H]2CC[C@H]1N2C(=O)NCc1ccc(C(C)(C)C)cc1	ADAM10 inh 25 | ADAM10 confirm inactive | ADAM17 ctr inactive
CC(=O)OC1CC2OC3C=C(C)CCC3(C)C1(C)C21CO1 (stereo not given)	none (no result: NR3A LBD binder, AHR activator)
CO[C@H]1C=CCCC=CC(=O)O[C@H]([C@H](C)C(=O)CCCC2CC(=O)NC(=O)C2)C(C)=C[C@@H](C)[C@@H]1O	none (no result: NR3A LBD binder, AHR activator)
O=c1ccc2cc(OC3O[C@H](CO)[C@@H](O)[C@H](O)[C@H]3O)c(O)cc2o1 (stereo not given in full)	KLK7 zymogen act 53 | KLK7 act conf 59 | EDANS-DABCYL int 74
CCCCCCC(C)(C)c1ccc([C@@H]2C[C@H](O)CC[C@H]2CCCO)c(O)c1	ADAM10 inh 27 | ADAM10 confirm inactive | ADAM17 ctr inactive
CCOC(=O)c1c(NS(=O)(=O)c2ccccc2)n(CCCOC)c2nc3ccccc3nc12	KLK7 zymogen act 82 | KLK7 act conf 66 | EDANS-DABCYL int 70
COc1cc([C@H]2OC[C@H]3[C@@H]2CO[C@@H]3c2cc(OC)c(O[C@@H]3O[C@H](CO)[C@@H](O)[C@H](O)[C@H]3O)c(OC)c2)cc(OC)c1O[C@H]1O[C@@H](CO)[C@H](O)[C@@H](O)[C@@H]1O	none
O=c1[nH]c(=O)n(C2CCCCC2)c(O)c1C1NCCc2ccccc21 (stereo not given)	none
Cc1ccc2c(c1)=C/C(=C\c1c(O)[nH]c(=S)[nH]c1=O)C(=O)N=2	none (no result: ADAM17 inh, NR3A LBD binder, KLK7 zymogen act, rCAG binder, ADAM10 inh)
COC(=O)C12CCc3c(ccc4cc(OC)ccc34)C1=CC(=O)C2 (stereo not given)	KLK7 zymogen act 93 (no result: AHR activator) | KLK7 act conf 65 | EDANS-DABCYL int 79
CCOc1ccccc1OCC(=O)Nc1ccc(Cl)cc1C(=O)c1ccccc1	none
COCCCn1c(N)c(C(=O)OCCOC)c2nc3ccccc3nc21	KLK7 zymogen act 84 | KLK7 act conf 71 | EDANS-DABCYL int 78
COc1ccc(Cn2c(N)c(C(=O)NCc3ccco3)c3nc4ccccc4nc32)cc1OC	none
O=C1NCN(c2ccccc2)C12CCN(C(CCc1ccccc1)c1nnnn1-c1ccc3c(c1)OCCO3)CC2 (stereo not given)	ADAM17 inh 11, ADAM10 inh 25 (no result: NR3A LBD binder, AHR activator) | ADAM10 confirm inactive | ADAM17 ctr inactive
CCOC(=O)c1cc2c(cn1)[nH]c1ccccc12	KLK7 zymogen act 20 | KLK7 act conf inactive | EDANS-DABCYL int inactive

Source: PubChem BioAssay
